The full list was thinned out, with hits kept by preference.
TTR transcr act – TTR transcription activators in neuroblastoma reporter cells, primary screen, cell-based, luminescence, SH-SY5Y, TTR promoter Gaussia luciferase; 100% = recombinant luciferase protein wells; activation, % at 16.7 µM; hit rate 1.3% among 92,000;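 active means activation above the mean of all tested compounds plus 3 SD, cut at about 9.5% in these data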;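 further: cells exposed to compounds for one day before reading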
HuH7 TTR inh – TTR promoter reporter inhibitors in hepatoma cells, counter-screen for TTR transcription activator project, cell-based, luminescence, HuH7 hepatoma; AID 1117279, 2014; shares compounds with TTR transcr act; hit rate 4% among 1,100; HuH7 TTR promoter-Gaussia luciferase reporter; inhibition, % at 16.7 µM;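 active means average inhibition above the solvent-only control wells' mean plus 3 SD, cut at about 15% in these data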;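 further: inhibitors lower well luminescence so higher value means more inhibition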
TTR up confirm – TTR transcription activators, retest, confirmation, cell-based, luminescence, SH-SY5Y, triplicate | AID 1117280, 2014 | shares compounds with TTR transcr act | activation, % at 16.7 µM | 1,100 tested, under 10 active | SHSY5Y TTR promoter Gaussia luciferase; 100% = purified Lucia enzyme wells, no cells;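 active means mean activation above a set limit taken from the earlier primary screen, cut at about 11% in these data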
Of the large screens only hits and unclear results are named; the others gave an inactive call (follow-up assays come after a bar, where shown).

Cc1nc(SCC(=O)N2CCN(c3ccccn3)CC2)c(C#N)c(C)c1C	none
Cc1cccc(NS(=O)(=O)c2ccc3c(c2)CCC(=O)N3)c1	none
CCN1CCN(c2nc3ccccc3nc2NS(=O)(=O)c2ccc(NC(C)=O)cc2)CC1	TTR transcr act 12 | HuH7 TTR inh inactive | TTR up confirm inactive
O=c1[nH]c2c(s1)C(c1ccc(O)cc1)C1C3CCC(C3)C1S2 (stereo unspecified)	none
CCn1c(CCNC(=O)c2ccc(Cl)cc2Cl)n[nH]c1=S	none
Cc1cccc(C)c1NC(=O)CN(c1ccccn1)S(=O)(=O)c1ccccc1	none
COc1ccc2c(C)cc(=O)sc2c1	none
O=C1NC(=O)N(Cc2ccccc2)CC1Br (stereo unspecified)	none
O=C(CSc1nnc(CNC(=O)c2ccccc2)o1)Nc1ccc2c(c1)OCO2	none
Cc1cccc(N2CCN(S(=O)(=O)c3ccc4c(c3)CCN4C(=O)CCC(=O)O)CC2)c1C	none
CCCCn1c(N)c(N(CC(C)C)C(=O)CN2C(=O)NC3(CC(C)CC(C)(C)C3)C2=O)c(=O)[nH]c1=O (stereo unspecified)	TTR transcr act 11 | HuH7 TTR inh inactive | TTR up confirm inactive
Cc1cc(NC(=O)c2ccc(C)c([N+](=O)[O-])c2)no1	none
O=C(CONS(=O)(=O)c1ccc(Cl)cc1)NCCNc1ncc(C(F)(F)F)cc1Cl	none
Cc1cccc([C@@H]2[C@@H]3C(=O)N(Cc4ccccc4)C(=O)[C@@H]3[C@]3(Cc4ccccc4)C(=O)N(c4cccc(Cl)c4)C(=O)N23)c1	none
CCOc1cc(CNCCN2CCOCC2)ccc1OCc1ccccc1Cl	TTR transcr act 27 | HuH7 TTR inh inactive | TTR up confirm inactive
CCn1c(Cc2ccccc2)n[nH]c1=S	none
CCCCN1C(=O)CCC(C(=O)O)C1c1ccccc1 (stereo unspecified)	none
CCN(c1ccccc1)S(=O)(=O)c1cc(C(=O)NCC(c2ccc(OC)cc2)N(C)C)ccc1C (stereo unspecified)	none
Cn1nnnc1SCc1nc2ccccc2[nH]1	none
Cc1ccc(CCNC(=O)C2CCC(CNc3c(N4CCC(C)CC4)c(=O)c3=O)CC2)cc1 (stereo unspecified)	TTR transcr act 22.6 | HuH7 TTR inh inactive | TTR up confirm inactive
COc1ccc(CC(=O)N2CCN(c3ccc(F)cc3)CC2)cc1	none
O=[N+]([O-])c1cccc(NC(=S)N2CCOCC2)c1	none
O=C(O)Cc1n[nH]c(=O)c2ccccc12	none
C=CCN1C(=O)c2ccc(C(=O)N3CCN(S(=O)(=O)c4ccc(C(C)C)cc4)CC3)cc2C1=O	none
Cc1cccc(C(=O)Nc2nccs2)c1[N+](=O)[O-]	TTR transcr act 40.4 | HuH7 TTR inh inactive | TTR up confirm inactive
O=C(O)c1cccc(-c2ccc(/C=N/n3cnnc3)o2)c1	none
O=C(COCc1nc2ccccc2c(=O)[nH]1)NCC1CCCCC1	TTR transcr act 12.9 | HuH7 TTR inh inactive | TTR up confirm inactive
O=C(c1cccc(C(F)(F)F)c1)N1CCC(=O)N(C(CO)Cc2ccccc2)CC1 (stereo unspecified)	none
CCCCNC(=O)COCc1cc(-c2ccc3c(c2)OCO3)on1	none
COc1ccc(/C(C)=N/NC(=O)Cc2c(C)nc(C)[nH]c2=O)cc1	none
CCN(CC)S(=O)(=O)c1cc(OCC(N)=O)c(C)cc1Cl	none
COc1ccc(-n2c(SCC(=O)Nc3cc(C)on3)nc3c([nH]c4ccccc43)c2=O)cc1	none
CC(C)c1ccc2[nH]c(O)c(N=NC(=O)c3ccc(CSc4nncn4C)cc3)c2c1	none
COCCNC(=O)C1Cc2cc(S(=O)(=O)N3CCCC3)ccc2N1C(C)=O (stereo unspecified)	none
CC(C)[C@H](NC(=O)OCc1ccccc1)C(=O)NCc1ccccc1	none
O=C(CN1C(=O)c2ccccc2C1=O)NC1(C(=O)O)CCCC1	none
O=C(NCC1CCCN(C(=O)c2cscn2)C1)c1ccccc1Cl (stereo unspecified)	none
CC(NC(=O)C(=O)NCC1CCCO1)c1ccccc1 (stereo unspecified)	none
CC1CCN(C(=O)COC(=O)c2nn(C)c(=O)c3ccccc23)CC1	none
O=C(COc1ccccc1)N1CCN(c2ccccc2)CC1	none
C[N+](C)(C)CCCNC(=O)c1ccc(/C=N/O)nc1	TTR transcr act 20 | HuH7 TTR inh inactive | TTR up confirm inactive
N#Cc1ccc(NC(=O)NN2CCCCCC2)cc1	none
CC1=CC(=O)N(c2cccc3c(N4C(=O)C=C(C)C4=O)cccc23)C1=O	none
Clc1ccc(-c2ccc(CNCc3ccccn3)o2)cc1	none
O=C(c1ccccc1)c1cccs1	none
O=C(CN1CCN(CC(=O)Nc2ccc(Cl)cc2)CC1)Nc1ccc(F)cc1	TTR transcr act 10.7 | HuH7 TTR inh inactive | TTR up confirm inactive
COc1ccc2c(c1)c1ncn(CC3CCCO3)c(=O)c1n2C (stereo unspecified)	none
COc1ccc(-c2noc(-c3cccs3)n2)cc1OC	TTR transcr act 22.3 | HuH7 TTR inh 34.5 | TTR up confirm inactive
O=c1[nH]c2nc(Cl)nc(Cl)c2[nH]1	none
Cc1[nH]c(=O)[nH]c(=O)c1/C=N/NC(=O)[C@H](CC(C)C)NC(=O)OC(C)(C)C	none
O=C(NCc1ccccn1)c1cc2c(ccc3ccccc32)oc1=O	none
O=C(COC(=O)c1ccc(O)cc1O)Nc1ccc2ccccc2c1	TTR transcr act 21 | HuH7 TTR inh inactive | TTR up confirm inactive
CCn1c(SC)nnc1C1CCN(S(=O)(=O)c2ccc(OC)cc2)CC1	none
O=C(O)CCc1nn2c3ccccc3nc2n(-c2ccccc2)c1=O	none
CCCCCCCC1CC(CSC(=N)N)OC1=O (stereo unspecified)	none
CCCCNC(=O)c1cc(S(=O)(=O)N2CCCCC2)oc1C	none
O=C(CCSCCC(=O)NCC1CCCO1)NCC1CCCO1 (stereo unspecified)	none
CC1C(C#N)=C(N)OC2=C1C(=O)CC(c1ccccc1)C2 (stereo unspecified)	TTR transcr act 15 | HuH7 TTR inh inactive | TTR up confirm inactive
O=S(=O)(N/N=C/c1ccc(OC2CSC2)cc1)c1ccccc1	TTR transcr act 11.6 | HuH7 TTR inh inactive | TTR up confirm inactive
CN1CCN(c2oc(-c3ccccc3)nc2S(=O)(=O)c2ccccc2)CC1	none
CCc1nnc(NC(=O)CN2C(=O)N(C)C3(CCCCC3)C2=O)s1	none
CCCOc1ccc(N2C(=O)CC(NCC(=O)OCC)C2=O)cc1 (stereo unspecified)	TTR transcr act 10.0 | HuH7 TTR inh inactive | TTR up confirm inactive
CCOc1ccccc1NC(=O)c1cc(Cl)ccc1NC(=O)c1ccco1	TTR transcr act 12 | HuH7 TTR inh inactive | TTR up confirm inactive
Cc1cc(=O)oc2cc(OCCSc3nnc(-c4ccccc4)o3)ccc12	none
Cc1ccccc1CN1CCCCC(NC(=O)c2ccc(N(C)C)cc2)C1=O (stereo unspecified)	TTR transcr act 13 | HuH7 TTR inh inactive | TTR up confirm inactive
Cc1ccc(C(=O)C(C)OC(=O)c2cc3cc([N+](=O)[O-])ccc3oc2=O)cc1 (stereo unspecified)	none
N#CC1=C(N)OC2=C(C(=O)CCC2)C1c1ccsc1 (stereo unspecified)	none
CCOC(=O)c1c(C)[nH]c(C)c1C(=O)COC(=O)c1ccc(O)cc1	none
CCCCNC(=O)C1(C)CCC(=O)N1CC(F)(F)F (stereo unspecified)	none
O=C(CCCCCN1C(=O)[C@@H]2Cc3ccccc3CN2C1=O)Nc1cccc(F)c1	none

From PubChem
